Nrf2 activator: activates Nrf2 signaling | AREc32 ARE-luciferase reporter (MCF7-derived line), luminescence, 24 h | 410,000 compounds, 0.31% hits | AID 624171 | Potency, µM (titrated, usually from 46.1 µM), without a hit: at the top dose activation, usual class: activators; note: % of control where 0% means no effect; nearly all actives have a fitted effect of over 65% in size
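Steps: seed AREc32_Fluc cells (1000/well, 5% FBS OPTI-MEM); incubate overnight at 37 deg C; add 23 nL compound; incubate 24 hr; add Steady-Glo; hold 30 min RT; read luminescence.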
TrxR1 inh: inhibitors of rat thioredoxin reductase 1; recombinant rTrxR1, NADPH fluorescence consumption, selenite substrate; AID 588453; Potency, µM (top dose mostly 114 µM), without a hit: top-dose activity change, negative = inhibition, actives largely listed as inhibitors; O89049; 390,000 compounds, 1% hits; note: % is set by controls: 0 for no effect and ±100 for the full control effect; nearly all actives have a fitted effect of over 65% in size
Target sequence (O89049 whole entry, looked up): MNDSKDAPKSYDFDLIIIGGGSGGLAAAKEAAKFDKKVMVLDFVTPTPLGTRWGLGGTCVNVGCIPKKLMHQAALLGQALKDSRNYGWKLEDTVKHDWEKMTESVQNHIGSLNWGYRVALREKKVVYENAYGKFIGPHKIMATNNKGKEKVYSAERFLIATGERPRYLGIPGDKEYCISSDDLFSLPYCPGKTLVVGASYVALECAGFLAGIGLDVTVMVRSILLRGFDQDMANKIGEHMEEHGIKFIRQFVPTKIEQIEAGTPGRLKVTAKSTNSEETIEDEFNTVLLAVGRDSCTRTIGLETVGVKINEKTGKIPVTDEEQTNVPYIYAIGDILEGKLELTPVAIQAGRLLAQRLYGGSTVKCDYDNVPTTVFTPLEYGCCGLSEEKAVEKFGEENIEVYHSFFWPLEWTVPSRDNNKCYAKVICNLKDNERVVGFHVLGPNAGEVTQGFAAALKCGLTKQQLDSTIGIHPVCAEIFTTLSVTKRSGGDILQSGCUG
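Rat TrxR1 (90 nM in the dispensed reagent) was pre-reduced with 400 uM NADPH for 5 min at room temperature, then incubated with compound for 15 min. After 400 uM selenite was added, NADPH fluorescence (Ex 340/Em 450 nm) was followed for 8 min.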
GALK inh: inhibitors of human galactokinase. AID 1868. P51570. Purified GALK, Kinase-Glo residual ATP luminescence. Potency, µM (doses to about 57.5 µM), for inactives: at the top dose activity change, negative = inhibition, most hits filed as inhibitors. 270,000 compounds, 0.007% hits; note: % is set by controls: 0 for no effect and ±100 for the full control effect
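Luminescence from leftover ATP (Ultra-Glo luciferase/luciferin) served as read-out after a 1 h room-temperature reaction of 5 nM GALK with 35 uM ATP and 100 uM galactose.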
A549 tox: kills or reduces viability of A549 cells in Nrf2 counter-screen; A549 ARE-Fluc cells, CellTiter-Fluor viability, 18-24 h; Potency, µM (highest dose often 46 µM), for the others: at the highest dose activity change, negative = cytotoxicity, usual class: inhibitors; 390,000 compounds, 0.16% hits; AID 504648; note: % is set by controls: 0 for no effect and ±100 for the full control effect
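A549 ARE_Fluc cells in 5% FBS OPTI-MEM were exposed to compounds in concentration-response for 18-24 h at 37 deg C. Viability was read by CellTiter-Fluor fluorescence (Ex 405/Em 525) after 30 min, before the luciferase read.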
Nrf2 block: inhibitors of Nrf2 signaling; Potency, µM (titrated, usually from 46 µM), for inactives: at the top dose activity change, negative = inhibition, hits mostly inhibitors; A549 ARE-Fluc reporter, luciferase luminescence, 18-24 h; 360,000 compounds, 2.1% hits; note: % is set by controls: 0 for no effect and ±100 for the full control effect; nearly all actives have a fitted effect of over 60% in size
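Two sequential reads on A549 ARE_Fluc cells exposed to compound for 18-24 h: a CellTiter-Fluor fluorescence read for viability, then a luciferase luminescence read for Nrf2/ARE activity.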
TrxR1 substrate: is turned over as a substrate by rat TrxR1; Potency, µM (top dose mostly 114 µM), for inactives: at the top dose activity change, negative = substrate turnover; O89049; purified TrxR1 substrate turnover, NADPH consumption readout; 390,000 compounds, 0.01% hits; note: % is set by controls: 0 for no effect and ±100 for the full control effect; nearly all actives have a fitted effect of over 50% in size
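Rat TrxR1, dispensed at 90 nM, was prereduced with 400 uM NADPH (final) for 5 min at ~22 deg C, then incubated with compound 15 min before 400 uM selenite. A first-read NADPH fluorescence drop versus no-compound background flagged substrates.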
The depositor's hits bear a star; ? = inconclusive; . = no result given; [ ] = dose if it differs, or a comment. Most compounds without a hit are left out; they make up all but 3% or so of the library. Calls come from the whole dose curve; as a rule, active = well fitted curve in the direction sought with a large enough effect; inconclusive = small, poorly fitted or top-dose-only effect, or another doubt; inactive = no such curve, though single readings can be large; an effect the other way counts as inactive or inconclusive. Potency is the fitted concentration of half-maximal effect.

SMILES | Nrf2 activator | TrxR1 inh | GALK inh | A549 tox | Nrf2 block | TrxR1 substrate
COc1ccccc1S(=O)Cc1ccc(C(=O)NC2CCCC2)o1 (centres undefined) | 0.4% | ? | 4.5% | -0.9% | 4.8% | 4.2%
O=C(Nc1cccc(S(=O)(=O)N2CCOCC2)c1)c1cccc(S(=O)(=O)N2CCCCC2)c1 | -0.7% | 15.8% | . | -3.6% | ? | -1.0%
CC1(C)CC(=O)C2=C(C1)OC(N)=C(C#N)[C@@H]2c1ccccc1[N+](=O)[O-] | 18.0% | 20µM* | 5.3% | 0.4% | -21.7% | 12.4%
Cc1cccc(Cn2c(=O)n(-c3cc(C)cc(C)c3)c(=O)c3oc4ccccc4c32)c1 | 0.6% | 40.2% | . | -0.2% | -2.4% | 33.3%
C=CC(=O)Nc1cccc(CN2C(=O)N(c3cc(OC)cc(OC)c3)Cc3cnc(NCCCCN(CC)CC)nc32)c1 | 5.8% | -48.3% | . | 6.51µM* | -8.3% | 20.0%[57.1 µM]
O=C(NC(=S)N(Cc1ccccc1)Cc1ccccc1)c1ccccc1F | 7.4% | -15.9% | -2.7% | -18.6% | 11.6µM* | -2.8%
COc1ccc(NC(=O)Nc2nnc(-c3ccco3)s2)cc1 | 12.6µM* | 19.3% | 4.2% | -5.3% | ? | 4.6%
CCn1cc([N+](=O)[O-])c(C(=O)Nc2nc(-c3ccc(C)c(C)c3)c(C)s2)n1 | ? | 14.2% | 1.3% | -12.7%[1.84 µM] | 16.4µM* | 9.2%
CCOCCCNC(=O)c1ccc(-n2c(-c3ccccc3)cc3c2CCCC3)cc1 | 11.2µM* | 23.1% | . | -5.8% | ? | 14.4%[11.4 µM]
Cc1ccc(S(=O)(=O)Nc2ccc3c(c2)CCC3)cc1 | 0.4% | -3.2% | -1.8% | ? | 11.6µM* | -17.7%
O=C1C=CC(=O)N1CCCCCCN1C(=O)C=CC1=O | -3.2% | 0.708µM* | 0.4% | ? | ? | 5.8%
O=C(COc1ccccc1)N/N=C/c1ccc([N+](=O)[O-])o1 | 9.8% | 50.1µM* | -1.2% | ? | 13µM* | -3.9%
COc1ccc(NC(=O)C2CCCN(S(=O)(=O)c3cccnc3)C2)cc1OC (centres undefined) | -0.3% | 12.2% | 5.4% | 1.4% | -5.5% | -0.5%
Cc1ccc(OCC(=O)N/N=C/c2ccco2)cc1 | 5.6% | 7.5% | 1.4% | -4.8% | -9.7% | 1.9%[57.1 µM]
Cc1cc(C)cc(N2CCn3c2nc2c3c(=O)n(CCc3ccccc3)c(=O)n2C)c1 | 4.8% | 28.0% | . | -0.1% | ? | -1.1%
COc1ccc(C2c3c(nc(CCc4ccccc4)[nH]c3=O)Oc3ccc4ccccc4c32)cc1OC (centres undefined) | . | . | . | 5.2% | 5.6% | .
COc1ccc(NC(=O)CSc2ccc(-c3ccco3)nn2)cc1OC | ? | 35.5µM* | -2.8% | -16.2% | -17.6% | -1.8%

Compound activity from PubChem BioAssay.
